Assay results taken from the supplement of paper PMC6555819.

What follows are sequences tested on RARg homodimer (NR concentration 270 nM) (assay: PBM binding z-score (relative to random genomic background probes); higher = stronger binding; sequences stand for … in GC…GCGATTGACAGCGTAGAATGAAGG).
Procedure, shortened: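 Binding buffer was PBS pH 7.4 with 2% milk, 0.02% Triton X-100, 1 mM DTT, 0.2 mg/mL BSA and 0.4 mg/ml salmon testes DNA. In it, ligand-free nuclear receptor dimers were incubated 1 h on custom Agilent 4×180K protein-binding microarrays carrying double-stranded probes. Antibodies against each partner (one per run) detected binding, and z-scores were calculated against random background probes after regression normalization of scanned fluorescence.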
CCTTACGGGTCACTCCAGGTTATAGCATCGGAGT gave a PBM binding z-score of 4.35. In the case of TTGCCTAGGTCATGGGCCAGTATACCACGCGAAC, the PBM binding z-score is reported as 4.41. Work on TCTTGTAGATCAATGGTTAAGAAAGCCGAAGCCT yielded a PBM binding z-score of -0.444. In the case of CCGACTGGGGCATAAGGTTACCCTAAGCCAGCCC, the PBM binding z-score is reported as 0.806. In the case of CCTTACTGGTCACTCCAGGTTATAGCATCGGAGT, the PBM binding z-score is reported as 1.32. In the case of ATCTCTAGGTCACCAAGTTCAGTGAATGCCGAAC, the PBM binding z-score is reported as 6.25. AGAACGAGGGCAATGAGTTGTTAGCACGGGTGGC gave a PBM binding z-score of 1.3. GCTGCTACGTCAGGTTGGTCAGCTAACGGGTACG showed a PBM binding z-score of -0.278. For TAGCCTAGGTCAGACCGGGCCAGTATACGCTATA, the PBM binding z-score was 3.34. In the case of CCGAGTAGGTTATGGGGCACTCAGGCAACGGTGA, the PBM binding z-score is reported as 0.553. GCTTACGGGTCAAAGGTGATAGCATGAATAGAAT gave a PBM binding z-score of 4.21. For CCTACTGGGCCAAACAGGTCATTGATGCCGATAA, the PBM binding z-score was 1.36. ATATGTAGGTTATGGGGTCATTCAGTTTGCGCAT was tested, and the PBM binding z-score was 3.67. ATCGAAAGGTCGTGAGGTTAGTATACAGAAAGGC showed a PBM binding z-score of 4.09. Sequence GCGACTGGGGCAAAGCAGGTTTCCATAAGGTTGG has a PBM binding z-score of -0.133. With CCTACTAGGCCAAAAAGGTCATTGATGCCGATAA the PBM binding z-score was 4.61. Sequence GCTGCTAGGTCAACTGTTGGTCAGCTAAAGCTCG has a PBM binding z-score of 5.32. AGAACGAGGGCACGTTGAGTTGATAGCAGAGTAG was tested, and the PBM binding z-score was 1.95. In the case of CGTCCAGGGTCAAAGGTCAGTGAAGAGATGACGG, the PBM binding z-score is reported as 7. In the case of ATCACTAGGTAAAAGTTCAGTGAATCCCGAGGAT, the PBM binding z-score is reported as 1.85. Sequence CCAGATAGGTGAGAAGGTAACTCAGCCTCGATTA has a PBM binding z-score of 0.649. In the case of ACTATTAGTTAACTTAGGGCAACCGATACGACGC, the PBM binding z-score is reported as 1.
